Our source for the binding signal values is PMC5700166.

Positions count from the first letter of the chain named.

What all share (assay): protein-binding microarray (PBM); PBM: ~300 nM protein, 6 mM HEPES pH 7.8, 80 mM KCl, 0.5 mM EDTA, 0.5 mM EGTA, 6% glycerol, 35 ng/ul poly-dIdC, 1% milk, 1 h, room temperature; Ap Aiptasia and Nv Nematostella (sea anemones) / Co Capsaspora / Aq Amphimedon (sponge) / Dm Drosophila / Hu human; RHD is the Rel homology domain; high values mean tight binding
Holding throughout (details): dsDNA, one strand shown

For assay [1], the target named is T1, GST-Ap-NF-kB RHD (Exaiptasia pallida (Aiptasia), UniProt A0A913YAJ5 2-422).
T1 sequence: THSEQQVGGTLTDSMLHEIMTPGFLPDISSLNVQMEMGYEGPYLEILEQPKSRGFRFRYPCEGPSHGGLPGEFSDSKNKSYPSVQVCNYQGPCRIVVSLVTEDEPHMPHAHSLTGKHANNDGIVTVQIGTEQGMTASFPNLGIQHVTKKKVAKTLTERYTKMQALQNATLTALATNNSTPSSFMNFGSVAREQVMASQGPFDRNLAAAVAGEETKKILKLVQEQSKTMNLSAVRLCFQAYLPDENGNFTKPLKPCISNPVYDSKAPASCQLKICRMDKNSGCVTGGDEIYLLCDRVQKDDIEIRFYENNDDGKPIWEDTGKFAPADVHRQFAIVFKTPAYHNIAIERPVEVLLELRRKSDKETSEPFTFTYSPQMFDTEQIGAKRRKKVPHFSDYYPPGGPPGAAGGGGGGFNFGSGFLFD

For assay [2], the target named is T2, GST-Nv-NF-kB (Cys allele) (Nematostella vectensis, UniProt E5G601 2-411).
T2 sequence: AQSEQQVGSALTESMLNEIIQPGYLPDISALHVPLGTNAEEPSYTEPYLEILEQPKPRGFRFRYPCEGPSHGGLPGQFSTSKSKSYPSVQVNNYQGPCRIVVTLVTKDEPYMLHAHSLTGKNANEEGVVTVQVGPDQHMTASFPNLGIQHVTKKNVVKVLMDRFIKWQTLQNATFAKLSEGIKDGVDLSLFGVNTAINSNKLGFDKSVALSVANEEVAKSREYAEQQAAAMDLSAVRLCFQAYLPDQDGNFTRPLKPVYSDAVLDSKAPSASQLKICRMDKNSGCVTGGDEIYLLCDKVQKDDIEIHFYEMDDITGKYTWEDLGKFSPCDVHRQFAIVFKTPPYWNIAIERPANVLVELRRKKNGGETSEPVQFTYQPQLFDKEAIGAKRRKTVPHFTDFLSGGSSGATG

The target of assay [3] is T3, GST-Nv-NF-kB (Ser allele) (Nematostella vectensis, UniProt A7UNT2 2-411).
T3 sequence: T2 sequence with Q21R, C66S, S207N, E215Q, V217A, E225K, A268E, D399E

Assay [4] concerns the target T4, GST-Dm-Relish (Drosophila melanogaster, UniProt Q94527 99-473).
T4 sequence: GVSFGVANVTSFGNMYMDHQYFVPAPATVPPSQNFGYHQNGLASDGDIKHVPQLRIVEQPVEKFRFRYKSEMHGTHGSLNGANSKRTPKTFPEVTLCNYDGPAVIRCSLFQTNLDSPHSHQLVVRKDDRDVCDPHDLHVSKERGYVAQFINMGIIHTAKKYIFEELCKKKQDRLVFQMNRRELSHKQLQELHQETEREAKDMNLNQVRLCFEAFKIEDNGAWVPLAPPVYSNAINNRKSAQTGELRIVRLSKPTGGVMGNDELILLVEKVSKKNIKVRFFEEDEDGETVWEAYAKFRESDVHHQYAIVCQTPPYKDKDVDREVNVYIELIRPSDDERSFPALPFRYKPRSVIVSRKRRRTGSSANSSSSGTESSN

In assay [5] the target is T5, GST-Aq-NF-kB (Amphimedon queenslandica, UniProt A9Y5G7 2-389).
T5 sequence: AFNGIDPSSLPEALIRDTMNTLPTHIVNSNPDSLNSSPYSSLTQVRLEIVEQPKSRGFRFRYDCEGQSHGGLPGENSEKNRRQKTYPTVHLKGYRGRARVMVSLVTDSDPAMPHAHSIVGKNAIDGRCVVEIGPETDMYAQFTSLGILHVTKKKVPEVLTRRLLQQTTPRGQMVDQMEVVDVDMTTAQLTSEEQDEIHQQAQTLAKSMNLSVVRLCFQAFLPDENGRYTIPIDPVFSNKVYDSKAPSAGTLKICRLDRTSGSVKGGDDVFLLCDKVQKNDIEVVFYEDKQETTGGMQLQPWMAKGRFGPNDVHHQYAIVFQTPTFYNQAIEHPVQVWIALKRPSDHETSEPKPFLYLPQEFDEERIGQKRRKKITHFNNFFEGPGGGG

Assay [6] deals with GST-Hu-p50 (Homo sapiens, UniProt P19838 7-356).
Assay [7] concerns the target T6, GST-Co-NF-kB (Capsaspora owczarzaki, UniProt F1ARL5 200-546).
T6 sequence: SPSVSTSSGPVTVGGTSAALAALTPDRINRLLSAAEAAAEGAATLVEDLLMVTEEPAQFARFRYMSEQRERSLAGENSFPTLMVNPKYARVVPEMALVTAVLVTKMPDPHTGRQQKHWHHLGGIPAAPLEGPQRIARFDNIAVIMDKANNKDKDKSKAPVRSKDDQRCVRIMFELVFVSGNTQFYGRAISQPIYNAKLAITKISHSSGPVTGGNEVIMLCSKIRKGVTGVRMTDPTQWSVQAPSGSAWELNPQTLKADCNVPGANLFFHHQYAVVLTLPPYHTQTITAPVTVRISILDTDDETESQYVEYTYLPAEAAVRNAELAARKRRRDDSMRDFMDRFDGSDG

Chain of GST-Hu-p50 (P19838 7-356): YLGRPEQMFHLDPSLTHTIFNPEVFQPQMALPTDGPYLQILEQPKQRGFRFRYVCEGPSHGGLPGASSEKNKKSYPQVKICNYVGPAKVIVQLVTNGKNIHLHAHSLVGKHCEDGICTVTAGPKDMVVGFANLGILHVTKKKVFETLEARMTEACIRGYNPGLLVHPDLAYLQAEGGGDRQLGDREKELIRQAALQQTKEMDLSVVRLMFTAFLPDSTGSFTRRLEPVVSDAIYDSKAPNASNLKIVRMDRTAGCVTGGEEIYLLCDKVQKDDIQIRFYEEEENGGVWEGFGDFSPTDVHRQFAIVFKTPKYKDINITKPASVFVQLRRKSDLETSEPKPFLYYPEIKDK

Take “CCGATTAACATCAAGGAAGTCCCTGATGTTAATCGGGTCTTGATTCGCTTGACGCTGCTG”: the binding signal in assay [1] stood at 5.76 z-score; in assay [2], 5.94 z-score; in assay [3], 5.82 z-score; in assay [4] it was 7.11 z-score; in assay [5], 5.83 z-score; in assay [6], 4.82 z-score.
On to “CCGATTAACATCAGGTAATTTTATGATGTTAATCGGGTCTTGATTCGCTTGACGCTGCTG”, for which the binding signal in assay [1] came to 1.38 z-score; in assay [2] it was 3.29 z-score; in assay [3], 5.66 z-score; in assay [4] it was 3.58 z-score; in assay [5], 2.95 z-score; in assay [6] it was 4.06 z-score.
“CCGATTAACATCAGGGATTTCACTGATGTTAATCGGGTCTTGATTCGCTTGACGCTGCTG”: the binding signal was determined as 2.71 z-score in assay [1]; 2.33 z-score in assay [2]; 1.49 z-score in assay [3]; 6.3 z-score in assay [4]; 4.19 z-score in assay [5]; 2.38 z-score in assay [6].
Take “CCGATTAACATCAGGGACGCCCCTGATGTTAATCGGGTCTTGATTCGCTTGACGCTGCTG”: the binding signal came out at 6.59 z-score in assay [1]; 5.71 z-score in assay [2]; 1.13 z-score in assay [7]; 7.12 z-score in assay [4]; 7.88 z-score in assay [5]; 4.5 z-score in assay [6].
Consider “CCGATTAACATCAGGGATTTACATGATGTTAATCGGGTCTTGATTCGCTTGACGCTGCTG”, for which the binding signal amounted to 2.19 z-score in assay [1]; 2.3 z-score in assay [2]; 1.4 z-score in assay [3]; 9.71 z-score in assay [4]; 3.34 z-score in assay [5]; 1.92 z-score in assay [6].
Regarding “CCGATTAACATCACGAAAGTCCCTGATGTTAATCGGGTCTTGATTCGCTTGACGCTGCTG”, the binding signal in assay [1] came to 6.26 z-score; in assay [2] it was 6.77 z-score; in assay [3], 7.54 z-score; in assay [4], 5.86 z-score; in assay [5], 5.78 z-score; in assay [6], 5.45 z-score.
As for “CCGATTAACATCAGGAAAGCCCCTGATGTTAATCGGGTCTTGATTCGCTTGACGCTGCTG”, the binding signal in assay [1] was 7.03 z-score; in assay [2], 9.89 z-score; in assay [7], 1.05 z-score; in assay [4], 8.43 z-score; in assay [5] it was 9.59 z-score; in assay [6] it was 6.88 z-score.
As to “CCGATTAACATCAGGAAAGACCCTGATGTTAATCGGGTCTTGATTCGCTTGACGCTGCTG”, the binding signal in assay [1] stood at 2.17 z-score; in assay [2], 4.11 z-score; in assay [3], 1.92 z-score; in assay [4], 4.41 z-score; in assay [5] it was 6.37 z-score; in assay [6], 3.3 z-score.
Regarding “CCGATTAACATCAGGAAACCACCTGATGTTAATCGGGTCTTGATTCGCTTGACGCTGCTG”, the binding signal in assay [1] turned out to be 4.41 z-score; in assay [2], 4.04 z-score; in assay [3] it was 3.92 z-score; in assay [4], 7.57 z-score; in assay [5] it was 6.62 z-score; in assay [6] it was 6.09 z-score.
For “CCGATTAACATCAGGGAAGGCCCTGATGTTAATCGGGTCTTGATTCGCTTGACGCTGCTG”, the binding signal was 4.52 z-score in assay [1]; 4.31 z-score in assay [2]; 1.93 z-score in assay [3]; 8.94 z-score in assay [4]; 6.45 z-score in assay [5]; 2.96 z-score in assay [6].
For “CCGATTAACATCAAAATTCCCGTTGATGTTAATCGGGTCTTGATTCGCTTGACGCTGCTG”, the binding signal in assay [1] was 3.98 z-score; in assay [2], 6.87 z-score; in assay [7], 4.03 z-score; in assay [4], 5.57 z-score; in assay [5], 6.15 z-score; in assay [6] it was 5.26 z-score.
Consider “CCGATTAACATCAGGAAAGCACCTGATGTTAATCGGGTCTTGATTCGCTTGACGCTGCTG”, for which the binding signal in assay [1] was 2.85 z-score; in assay [2] it was 4.19 z-score; in assay [3], 2.69 z-score; in assay [4], 6.13 z-score; in assay [5], 5.89 z-score; in assay [6], 4.74 z-score.
